Experimental data reported in paper PMC11062922 (Nature Chemical Biology, 2023).
Where two headings read alike, the source gives them in different places.

Columns and labels:
MAP4K2 = details: read-out: apparent Kd, n = 1
MARK3 = details: read-out: apparent Kd, n = 1
[1] = compound concentrations:100 nM and 1000 nM (sheet 'Lestaurtinib' of Supplementary Table 1),run:Lestaurtinib_02364_R3,Plate:MR002
[2] = compound concentrations:100 nM and 1000 nM (sheet 'Lestaurtinib' of Supplementary Table 1),run:Lestaurtinib_02367_R2,Plate:MR003
[3] = compound concentrations:100 nM and 1000 nM (sheet 'Lestaurtinib' of Supplementary Table 1),run:Lestaurtinib_02381_R1,Plate:MR004
[4] = compound concentrations:100 nM and 1000 nM (sheet 'Lestaurtinib' of Supplementary Table 1),run:Lestaurtinib_02407_R1,Plate:MR005
[5] = compound concentrations:100 nM and 1000 nM (sheet 'Lestaurtinib' of Supplementary Table 1),run:Lestaurtinib_02407_R2,Plate:MR005
[6] = compound concentrations:100 nM and 1000 nM (sheet 'Lestaurtinib' of Supplementary Table 1),run:Lestaurtinib_02422_R1,Plate:MR006
[7] = compound concentrations:100 nM and 1000 nM (sheet 'Lestaurtinib' of Supplementary Table 1),run:Lestaurtinib_02422_R2,Plate:MR006
[8] = compound concentrations:100 nM and 1000 nM (sheet 'Lestaurtinib' of Supplementary Table 1),run:Lestaurtinib_02437_R3,Plate:MR007
[9] = compound concentrations:100 nM and 1000 nM (sheet 'Lestaurtinib' of Supplementary Table 1),run:Lestaurtinib_02438_R1,Plate:MR008
[10] = compound concentrations:100 nM and 1000 nM (sheet 'Lestaurtinib' of Supplementary Table 1),run:Lestaurtinib_02438_R2,Plate:MR008

Lestaurtinib
potency estimated from few doses (MAP4K2; [1]): 260 nM | potency estimated from few doses (MAP4K2; [2]): 163 nM | potency estimated from few doses (MAP4K2; [3]): 163 nM | potency estimated from few doses (MAP4K2; compound concentrations:100 nM and 1000 nM (sheet 'Lestaurtinib' of Supplementary Table 1),run:Lestaurtinib_02381_R3,Plate:MR004): 229 nM | potency estimated from few doses (MAP4K2; [4]): 134 nM | potency estimated from few doses (MAP4K2; [5]): 149 nM | potency estimated from few doses (MAP4K2; compound concentrations:100 nM and 1000 nM (sheet 'Lestaurtinib' of Supplementary Table 1),run:Lestaurtinib_02407_R3,Plate:MR005): 180 nM | potency estimated from few doses (MAP4K2; [6]): 191 nM | potency estimated from few doses (MAP4K2; [7]): 261 nM | potency estimated from few doses (MAP4K2; compound concentrations:100 nM and 1000 nM (sheet 'Lestaurtinib' of Supplementary Table 1),run:Lestaurtinib_02422_R3,Plate:MR006): 163 nM | potency estimated from few doses (MAP4K2; [8]): 29.8 nM | potency estimated from few doses (MAP4K2; [9]): 151 nM | potency estimated from few doses (MAP4K2; [10]): 277 nM | potency estimated from few doses (MAP4K2; compound concentrations:100 nM and 1000 nM (sheet 'Lestaurtinib' of Supplementary Table 1),run:Lestaurtinib_02473_R1,Plate:MR010): 197 nM | potency estimated from few doses (MAP4K2; compound concentrations:100 nM and 1000 nM (sheet 'Lestaurtinib' of Supplementary Table 1),run:Lestaurtinib_02473_R2,Plate:MR010): 202 nM | potency estimated from few doses (MAP4K2; compound concentrations:100 nM and 1000 nM (sheet 'Lestaurtinib' of Supplementary Table 1),run:Lestaurtinib_02482_R2,Plate:MR011): 222 nM | potency estimated from few doses (MAP4K2; compound concentrations:100 nM and 1000 nM (sheet 'Lestaurtinib' of Supplementary Table 1),run:Lestaurtinib_02487_R2,Plate:MR012): 182 nM | potency estimated from few doses (MAP4K2; compound concentrations:100 nM and 1000 nM (sheet 'Lestaurtinib' of Supplementary Table 1),run:Lestaurtinib_02487_R3,Plate:MR012): 244 nM | potency estimated from few doses (MAP4K2; compound concentrations:100 nM and 1000 nM (sheet 'Lestaurtinib' of Supplementary Table 1),run:Lestaurtinib_02496_R1,Plate:MR013): 231 nM | potency estimated from few doses (MAP4K2; compound concentrations:100 nM and 1000 nM (sheet 'Lestaurtinib' of Supplementary Table 1),run:Lestaurtinib_02566_R1,Plate:MR014): 259 nM | potency estimated from few doses (MAP4K2; compound concentrations:100 nM and 1000 nM (sheet 'Lestaurtinib' of Supplementary Table 1),run:Lestaurtinib_02566_R2,Plate:MR014): 180 nM | potency estimated from few doses (MAP4K2; compound concentrations:100 nM and 1000 nM (sheet 'Lestaurtinib' of Supplementary Table 1),run:Lestaurtinib_02566_R3,Plate:MR014): 159 nM | potency estimated from few doses (MAP4K2; compound concentrations:100 nM and 1000 nM (sheet 'Lestaurtinib' of Supplementary Table 1),run:Lestaurtinib_02572_R1,Plate:MR015): 196 nM | potency estimated from few doses (MAP4K2; compound concentrations:100 nM and 1000 nM (sheet 'Lestaurtinib' of Supplementary Table 1),run:Lestaurtinib_02572_R3,Plate:MR015): 235 nM | potency estimated from few doses (MAP4K2; compound concentrations:100 nM and 1000 nM (sheet 'Lestaurtinib' of Supplementary Table 1),run:Lestaurtinib_02577_R1,Plate:MR016): 199 nM | potency estimated from few doses (MAP4K2; compound concentrations:100 nM and 1000 nM (sheet 'Lestaurtinib' of Supplementary Table 1),run:Lestaurtinib_02577_R3,Plate:MR016): 131 nM | potency estimated from few doses (MAP4K2; compound concentrations:100 nM and 1000 nM (sheet 'Lestaurtinib' of Supplementary Table 1),run:Lestaurtinib_02584_R3,Plate:MR017): 245 nM | potency estimated from few doses (MAP4K2; compound concentrations:100 nM and 1000 nM (sheet 'Lestaurtinib' of Supplementary Table 1),run:Lestaurtinib_02601_R2,Plate:MR018): 153 nM | potency estimated from few doses (MAP4K2; compound concentrations:100 nM and 1000 nM (sheet 'Lestaurtinib' of Supplementary Table 1),run:Lestaurtinib_02606_R1,Plate:MR019): 184 nM | potency estimated from few doses (MAP4K2; compound concentrations:100 nM and 1000 nM (sheet 'Lestaurtinib' of Supplementary Table 1),run:Lestaurtinib_02606_R2,Plate:MR019): 278 nM | potency estimated from few doses (MAP4K2; compound concentrations:100 nM and 1000 nM (sheet 'Lestaurtinib' of Supplementary Table 1),run:Lestaurtinib_02606_R3,Plate:MR019): 191 nM | potency estimated from few doses (MAP4K2; compound concentrations:100 nM and 1000 nM (sheet 'Lestaurtinib' of Supplementary Table 1),run:Lestaurtinib_02724_R1,Plate:MR021): 279 nM | potency estimated from few doses (MAP4K2; compound concentrations:100 nM and 1000 nM (sheet 'Lestaurtinib' of Supplementary Table 1),run:Lestaurtinib_02724_R2,Plate:MR021): 279 nM | potency estimated from few doses (MAP4K2; compound concentrations:100 nM and 1000 nM (sheet 'Lestaurtinib' of Supplementary Table 1),run:Lestaurtinib_02724_R3,Plate:MR021): 269 nM | potency estimated from few doses (MAP4K2; compound concentrations:100 nM and 1000 nM (sheet 'Lestaurtinib' of Supplementary Table 1),run:Lestaurtinib_02741_R1,Plate:MR023): 191 nM | potency estimated from few doses (MAP4K2; compound concentrations:100 nM and 1000 nM (sheet 'Lestaurtinib' of Supplementary Table 1),run:Lestaurtinib_02741_R3,Plate:MR023): 237 nM | potency estimated from few doses (MAP4K2; compound concentrations:100 nM and 1000 nM (sheet 'Lestaurtinib' of Supplementary Table 1),run:Lestaurtinib_02748_R2,Plate:MR024): 289 nM | potency estimated from few doses (MAP4K2; compound concentrations:100 nM and 1000 nM (sheet 'Lestaurtinib' of Supplementary Table 1),run:Lestaurtinib_02752_R2,Plate:MR025): 134 nM | potency estimated from few doses (MAP4K2; compound concentrations:100 nM and 1000 nM (sheet 'Lestaurtinib' of Supplementary Table 1),run:Lestaurtinib_02752_R3,Plate:MR025): 136 nM | potency estimated from few doses (MAP4K2; compound concentrations:100 nM and 1000 nM (sheet 'Lestaurtinib' of Supplementary Table 1),run:Lestaurtinib_02765_R2,Plate:MR026): 199 nM | potency estimated from few doses (MAP4K2; compound concentrations:100 nM and 1000 nM (sheet 'Lestaurtinib' of Supplementary Table 1),run:Lestaurtinib_02765_R3,Plate:MR026): 158 nM | potency estimated from few doses (MAP4K2; compound concentrations:100 nM and 1000 nM (sheet 'Lestaurtinib' of Supplementary Table 1),run:Lestaurtinib_02766_R2,Plate:MR027): 220 nM | potency estimated from few doses (MAP4K2; compound concentrations:100 nM and 1000 nM (sheet 'Lestaurtinib' of Supplementary Table 1),run:Lestaurtinib_02766_R3,Plate:MR027): 231 nM | potency estimated from few doses (MAP4K2; compound concentrations:100 nM and 1000 nM (sheet 'Lestaurtinib' of Supplementary Table 1),run:Lestaurtinib_02768_R1,Plate:MR028): 190 nM | potency estimated from few doses (MAP4K2; compound concentrations:100 nM and 1000 nM (sheet 'Lestaurtinib' of Supplementary Table 1),run:Lestaurtinib_02768_R3,Plate:MR028): 196 nM | potency estimated from few doses (MAP4K2; compound concentrations:100 nM and 1000 nM (sheet 'Lestaurtinib' of Supplementary Table 1),run:Lestaurtinib_02795_R1,Plate:MR022): 199 nM | potency estimated from few doses (MAP4K2; compound concentrations:100 nM and 1000 nM (sheet 'Lestaurtinib' of Supplementary Table 1),run:Lestaurtinib_02795_R2,Plate:MR022): 146 nM | potency estimated from few doses (MAP4K2; compound concentrations:100 nM and 1000 nM (sheet 'Lestaurtinib' of Supplementary Table 1),run:Lestaurtinib_02795_R3,Plate:MR022): 377 nM | potency estimated from few doses (MAP4K2; compound concentrations:100 nM and 1000 nM (sheet 'Lestaurtinib' of Supplementary Table 1),run:Lestaurtinib_02802_R3,Plate:MR029): 290 nM | potency estimated from few doses (MAP4K2; compound concentrations:100 nM and 1000 nM (sheet 'Lestaurtinib' of Supplementary Table 1),run:Lestaurtinib_02896_R2,Plate:MR030): 215 nM | potency estimated from few doses (MAP4K2; compound concentrations:100 nM and 1000 nM (sheet 'Lestaurtinib' of Supplementary Table 1),run:Lestaurtinib_03172_R2,Plate:MR031): 295 nM | potency estimated from few doses (MAP4K2; compound concentrations:100 nM and 1000 nM (sheet 'Lestaurtinib' of Supplementary Table 1),run:Lestaurtinib_03172_R3,Plate:MR031): 235 nM | potency estimated from few doses (MAP4K2; compound concentrations:100 nM and 1000 nM (sheet 'Lestaurtinib' of Supplementary Table 1),run:Lestaurtinib_03252_R1,Plate:MR032): 130 nM | potency estimated from few doses (MAP4K2; compound concentrations:100 nM and 1000 nM (sheet 'Lestaurtinib' of Supplementary Table 1),run:Lestaurtinib_03260_R1,Plate:MR033): 372 nM | potency estimated from few doses (MAP4K2; compound concentrations:100 nM and 1000 nM (sheet 'Lestaurtinib' of Supplementary Table 1),run:Lestaurtinib_03260_R3,Plate:MR033): 228 nM | potency estimated from few doses (MARK3; compound concentrations:100 nM and 1000 nM (sheet 'Lestaurtinib' of Supplementary Table 1),run:Lestaurtinib_02364_R1,Plate:MR002): 132 nM | potency estimated from few doses (MARK3; [1]): 180 nM | potency estimated from few doses (MARK3; compound concentrations:100 nM and 1000 nM (sheet 'Lestaurtinib' of Supplementary Table 1),run:Lestaurtinib_02367_R1,Plate:MR003): 92.8 nM | potency estimated from few doses (MARK3; [2]): 160 nM | potency estimated from few doses (MARK3; [3]): 132 nM | potency estimated from few doses (MARK3; compound concentrations:100 nM and 1000 nM (sheet 'Lestaurtinib' of Supplementary Table 1),run:Lestaurtinib_02381_R2,Plate:MR004): 167 nM | potency estimated from few doses (MARK3; [4]): 160 nM | potency estimated from few doses (MARK3; [5]): 151 nM | potency estimated from few doses (MARK3; [6]): 169 nM | potency estimated from few doses (MARK3; [7]): 52.3 nM | potency estimated from few doses (MARK3; compound concentrations:100 nM and 1000 nM (sheet 'Lestaurtinib' of Supplementary Table 1),run:Lestaurtinib_02437_R1,Plate:MR007): 151 nM | potency estimated from few doses (MARK3; compound concentrations:100 nM and 1000 nM (sheet 'Lestaurtinib' of Supplementary Table 1),run:Lestaurtinib_02437_R2,Plate:MR007): 133 nM | potency estimated from few doses (MARK3; [8]): 23.2 nM | potency estimated from few doses (MARK3; [9]): 196 nM | potency estimated from few doses (MARK3; [10]): 160 nM | potency estimated from few doses (MARK3; compound concentrations:100 nM and 1000 nM (sheet 'Lestaurtinib' of Supplementary Table 1),run:Lestaurtinib_02443_R1,Plate:MR009): 202 nM | potency estimated from few doses (MARK3; compound concentrations:100 nM and 1000 nM (sheet 'Lestaurtinib' of Supplementary Table 1),run:Lestaurtinib_02443_R2,Plate:MR009): 181 nM
